Sm TGR block = S. mansoni TGR enzyme inhibition. Q962Y6. purified TGR, DTNB reduction, TNB absorbance 405 nm. Potency, µM (titrated, usually from 114 µM), most hits filed as inhibitors. 360,000 tested, 3% active. AID 485364; active = well fitted inhibition curve with a large enough effect; inconclusive = small, poorly fitted or top-dose-only effect; inactive = no such curve, though single readings can be large or run the other way; also: nearly all actives have a fitted effect of over 60% in size
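TGR 20 nM + NADPH 100 uM (dispensed conc.), cpd preinc 15 min RT; start with NADPH (500 uM addition) then DTNB (15 mM addition). Kinetic TNB absorbance, 405 nm filter. Four-parameter Hill fit across titration.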
SARS PLpro yeast = SARS-CoV PLP inhibition in yeast | S. cerevisiae expressing SARS-CoV PLpro, growth rescue | AID 485353 | 330,000 tested, 0.19% active | Potency, µM (highest dose often 32.9 µM), hits mostly activators; calls by dose curve; also: nearly all actives have a fitted effect of over 55% in size
Large screens that a line does not name were inactive. Hits are enriched below; roughly 3% of the tested compounds scored in any of these assays.

O=C(C(Cc1ccccc1)N1C(=O)C2C3C=CC(C3)C2C1=O)N1CCCCC1 (centres undefined)	SARS PLpro yeast inconclusive
O=C1c2ccc([N+](=O)[O-])cc2C(=O)N1c1ccc(Cl)cn1	none
COc1ccc(C(C)=O)cc1CSCc1cc(C(C)=O)ccc1OC	none
CCC(=O)Oc1cc(C(C)(C)C)cc2cc(-c3nc(-c4ccc(OC)cc4OC)no3)c(=O)oc12	none (no result: SARS PLpro yeast)
Cc1ccc(-c2cc(C(=O)Nc3cccnc3)c3ccccc3n2)o1	none
CC1CCCC(NC(=O)CSC2CCCCC2)C1C (centres undefined)	none
CCOc1cccc(C2c3c(oc4ccccc4c3=O)C(=O)N2c2nc(C)c(C(=O)OC)s2)c1 (centres undefined)	none (no result: SARS PLpro yeast)
Cn1c(=O)n(C)c2cc([N+](=O)[O-])c(N3CCN(C(=O)c4cccc(F)c4)CC3)cc21	none (no result: Sm TGR block)
CN(C)CCNC(=O)/C(=C/c1ccc(-c2cccc([N+](=O)[O-])c2)o1)NC(=O)c1ccccc1	none
COC(=O)C1=C(O)/C(=C\c2cc(C)n(-c3ccccc3C)c2C)N=C1C	Sm TGR block 25µM
Cc1ccc(-c2nnc(Cc3ccc(Cl)cc3)o2)cc1	none
CN(C)S(=O)(=O)c1ccc(/C(O)=C2/C(=O)C(=O)N(Cc3cccnc3)C2c2ccco2)cc1 (centres undefined)	Sm TGR block inconclusive
Cc1ccc(-c2nc(S(=O)(=O)c3ccc(F)cc3)c(SCC(=O)NCC3CCCO3)o2)cc1 (centres undefined)	none
COc1cccc([C@@H]2Nc3ccc(C(=O)O)cc3[C@@H]3C=CC[C@@H]32)c1OC	none (no result: SARS PLpro yeast)
Cc1cccc(Nc2nc3c(S(=O)(=O)c4ccc(Br)cc4)nnn3c3ccsc23)c1C	none (no result: SARS PLpro yeast)
Cc1ccc(-c2nc3c(c(SCC(=O)Nc4ccccc4Cl)n2)Cc2c(CO)cnc(C)c2O3)cc1	none (no result: SARS PLpro yeast)
Cc1ccc(-n2c(SCC(=O)Nc3ccc4c(c3)OCCO4)nc3c([nH]c4ccccc43)c2=O)cc1	none (no result: SARS PLpro yeast)
CCCN(C(=O)c1ccc2c(=O)n3c(nc2c1)CCCCC3)c1cccc(Cl)c1	none (no result: SARS PLpro yeast)
COc1ccc(-c2cc(C(=O)OCC(=O)c3c(N)n(C)c(=O)n(C)c3=O)c3ccccc3n2)cc1	none
CCn1c(=O)cc(OCC(=O)N(C)c2ccc(OC)cc2)c2ccccc21	none (no result: SARS PLpro yeast)
O=C1C2CC=C(Cl)CC2C(=O)N1CCN1CCOCC1 (centres undefined)	none
COc1ccc(Nc2nc3ccc(C)cc3nc2-n2nc(C)cc2C)cc1Cl	none (no result: SARS PLpro yeast)
Cc1cccc(-c2oc3ccccc3c2C#CCCCCO)c1	Sm TGR block inconclusive
COC(=O)c1ccc(NC(=O)C(C)N2Cc3ccccc3C2=O)cc1 (centres undefined)	none (no result: SARS PLpro yeast)
Cc1cccc(C)c1NC(=O)N1CCC(C(N)=O)(N2CCCCC2)CC1	none (no result: SARS PLpro yeast)
COc1ccc(CNC(=O)Cn2nc3c(cc2=O)CCCC3)cc1	none (no result: SARS PLpro yeast)
COc1ccc(OC)c(C2CC(=O)Oc3c2c(=O)n(C)c2ccccc32)c1 (centres undefined)	none (no result: SARS PLpro yeast)
COc1cccc(CNS(=O)(=O)c2cnc(N)nc2)c1	none (no result: SARS PLpro yeast)
Cn1cnc(S(=O)(=O)N2CCC(C(=O)N3CCN(c4ccccc4F)CC3)CC2)c1	none (no result: SARS PLpro yeast)
CCOc1ccc2nc(Cl)c(C3CC(c4ccc(C)cc4)=NN3C(=O)CCC(=O)O)cc2c1 (centres undefined)	none (no result: SARS PLpro yeast)
Cc1cc(S(=O)(=O)Nc2cc3c(cc2NCc2ccccc2)n(C)c(=O)n3C)ccc1F	none (no result: SARS PLpro yeast)
Cc1ccc(-c2nc3c(c(SCC(=O)N4CCOCC4)n2)Cc2c(CO)cnc(C)c2O3)cc1	Sm TGR block 35.5µM
Cn1c2ccccc2c(=O)c2cc(C#CC3=CCCCC3)ccc21	Sm TGR block 2.2µM
O=C1CN(C(=O)c2ccc(S(=O)(=O)N3CCCCC3)cc2)C(c2ccc(F)cc2)c2cc(F)ccc2N1 (centres undefined)	none (no result: SARS PLpro yeast)
O=C(NNc1ccc(O)cc1)c1ccc(Br)cc1	Sm TGR block 22.4µM
O=C(CSc1nnc(-c2ccc(O)cc2)n1Cc1ccco1)c1cccs1	Sm TGR block 25.1µM
CCn1c(C)cc(=S)c2ccccc21	Sm TGR block 4µM
CS/C(=C/[N+](=O)[O-])Nc1cccc2c1C(C)CC2(C)C (centres undefined)	Sm TGR block 13µM
COc1cc(Nc2ncc3c(n2)CCN(Cc2ccc(OC(C)C)c(OC)c2)C3)cc(OC)c1	none (no result: SARS PLpro yeast)
COc1ccccc1C(=O)COC(=O)CCNS(=O)(=O)c1ccc(C)c(C)c1	none
CCOC(=O)c1c(C)[nH]c(C)c1S(=O)(=O)N1CCCC(C(=O)Nc2ccccc2OCC)C1 (centres undefined)	none (no result: SARS PLpro yeast)
CC(=O)NC(C)c1cc(F)c2cccnc2c1O (centres undefined)	none
Cc1ccc(/C=C/c2onc(C)c2S(=O)(=O)N2CCC(C(=O)N3CCN(c4ccccc4F)CC3)CC2)cc1	none (no result: SARS PLpro yeast)
CCc1ccc(S(=O)(=O)c2cn(Cc3ccccc3F)c3cc(OC)c(OC)cc3c2=O)cc1	none (no result: SARS PLpro yeast)
Cc1ccccc1CS(=O)(=O)Cc1ccc(C(=O)NCc2ccccn2)o1	Sm TGR block 12.6µM
Clc1ccccc1C1=CC(c2ccco2)n2ncnc2N1 (centres undefined)	Sm TGR block 13µM
N#Cc1nc(-c2ccco2)oc1NCc1ccc(F)cc1	none
Cc1csc(=O)n1CCC(=O)OCC(=O)NCc1ccc(Cl)cc1Cl	none
COc1ccc(N(C(=O)CCl)C(C(=O)NCCc2ccccc2)c2cccs2)cc1 (centres undefined)	Sm TGR block 10µM
Cc1nc2ccn(Cc3ccco3)c(=O)c2cc1C(=O)N1CCN(c2ccc(F)cc2)CC1	none (no result: SARS PLpro yeast)
Nc1ccc(Cc2ccc(N)c(O)c2)cc1O	Sm TGR block 40µM
COc1ccccc1C(=O)N(Cc1cccs1)C1CCS(=O)(=O)C1 (centres undefined)	none
CC(C)CCNC(=O)C1CCN(S(=O)(=O)c2ccc3c(c2)CC(C)N3C(=O)C2CCC2)CC1 (centres undefined)	none
Cc1ccc(NC(=O)CCN2C(=O)c3ccccc3Sc3ncccc32)cc1	Sm TGR block 13µM
CCCCN(CC)CCCNC(=O)C1CCCN(c2ncnc3c2nc2n3CCCCC2)C1 (centres undefined)	none (no result: SARS PLpro yeast)
Cc1ccc([C@@H]2[C@@H]3C(=O)N(c4ccccc4)C(=O)[C@@H]3[C@]3(C)C(=O)N(Cc4ccccn4)CC(=O)N23)o1	Sm TGR block inconclusive
CN(C)c1ccc(C(c2nnnn2C(C)(C)C)N2CCc3ccccc3C2)cc1 (centres undefined)	Sm TGR block 11.2µM
Cn1cnc(S(=O)(=O)Nc2ccccc2N2CCOCC2)c1	none
COc1ccc(-c2noc(N3CCN(c4cccc(Cl)c4)CC3)n2)cc1OC	none (no result: SARS PLpro yeast)
COc1cc(NC(=O)CN2C(=O)C(c3ccc(C)cc3)=NC23CCCCCC3)cc(OC)c1	none (no result: SARS PLpro yeast)
Cc1cc(O)c(C(c2ccccc2)N2CCN(c3ccccc3)CC2)c(=O)n1Cc1ccco1 (centres undefined)	Sm TGR block 3.16µM (no result: SARS PLpro yeast)
COc1ccc(OC)c(CNC(=O)c2ccc(NC(=O)c3nsc4ccccc34)cc2)c1	none (no result: SARS PLpro yeast)
O=C(CSc1nc(=O)n(Cc2ccncc2)c2c1CCC2)Nc1ccc(F)cc1F	none (no result: SARS PLpro yeast)
O=C(CN1C(=O)COc2ccccc21)N1CCCC1	none
CCCCC1=CC2=CC(=O)C(C)(OC(=O)c3cnc4ccccc4n3)C(=O)C2=CO1 (centres undefined)	Sm TGR block 35µM
CCc1c(C)c(C#N)c2nc3ccccc3n2c1Nc1c(C)n(C)n(-c2ccccc2)c1=O	none
C/C(=C\c1ccccc1)C1Nc2cccc3cccc(c23)N1	Sm TGR block 12.6µM
O=C(CSCc1ccco1)Nc1cc(C(F)(F)F)ccc1N1CCOCC1	Sm TGR block 22.4µM
CCCS(=O)(=O)c1nc(S(=O)(=O)c2ccc(C)cc2)c(NCC(C)C)s1	none (no result: SARS PLpro yeast)
CN(C)c1ccc(CC(=O)c2nc3ccccc3s2)cc1	Sm TGR block 40µM
COc1ccc(OC)c(NC(=O)Cn2cnc3ccc(S(=O)(=O)N4CCC(C)CC4)cc3c2=O)c1	none (no result: SARS PLpro yeast)
Cc1nn(-c2ccc(Cl)cc2)c(=O)c2ccccc12	none (no result: Sm TGR block)
CCOc1ccc(CN(C)C(=O)CCl)cc1	Sm TGR block 16µM
Cc1ccc(NC(=O)c2cc(-c3ccc(C)o3)nc3ccccc23)cc1	Sm TGR block 25µM

Screens (PubChem BioAssay)
